For assay [1], the target named is Peroxisome proliferator-activated receptor delta (Homo sapiens) (UniProt Q03181). The assay is described as follows: qHTS assay to identify small molecule agonists of the peroxisome proliferator-activated receptor delta (PPARd) signaling pathway (AID 743212; calls by dose curve). An outline of the steps: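 GeneBLAzer PPARd UAS-bla HEK293H cells (beta-lactamase reporter under UAS control), plated and rested 5 h at 37 C, then exposed to compounds in DMSO at 37 C; LiveBLAzer B/G FRET substrate added, 2 h room temperature, fluorescence read.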
Sequence of Peroxisome proliferator-activated receptor delta (Homo sapiens) (Q03181 whole entry, looked up): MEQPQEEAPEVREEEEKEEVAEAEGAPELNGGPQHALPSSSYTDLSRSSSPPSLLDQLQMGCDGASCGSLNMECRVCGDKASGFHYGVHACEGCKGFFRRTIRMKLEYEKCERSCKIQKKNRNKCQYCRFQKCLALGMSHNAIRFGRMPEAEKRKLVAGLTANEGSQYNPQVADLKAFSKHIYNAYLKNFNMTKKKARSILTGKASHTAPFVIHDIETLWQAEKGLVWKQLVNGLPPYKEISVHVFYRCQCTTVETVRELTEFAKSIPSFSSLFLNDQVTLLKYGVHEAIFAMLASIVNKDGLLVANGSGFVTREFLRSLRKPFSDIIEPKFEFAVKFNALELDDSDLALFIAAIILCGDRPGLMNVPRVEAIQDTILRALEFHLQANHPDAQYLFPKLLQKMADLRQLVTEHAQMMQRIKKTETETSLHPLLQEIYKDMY

Assay [2] in a line: qHTS assay to identify small molecule antagonists of the farnesoid-X-receptor (FXR) signaling pathway - cell viability counter screen (AID 743221; active means well fitted cell-killing curve with a large enough effect in the repeat runs, not every such curve was filed as active; further: nearly all actives have a fitted effect of over 50% in size; further: potency means the concentration at half of the fitted maximal effect). The method in brief:
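Cytotoxicity counter screen run in the FXR-bla reporter wells: HEK 293T cells exposed to compound with 50 uM (final) chenodeoxycholic acid for 16 h, 37 C, then viability measured by CellTiter-Glo luminescence after 30 min, room temperature.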

The target in assay [3] is Vitamin D3 receptor (Homo sapiens) (UniProt P11473). The assay is described as follows: qHTS assay to identify small molecule antagonists of the vitamin D receptor (VDR) signaling pathway (AID 743223; active means well fitted inhibition curve with a large enough effect in the signal ratio in the repeat runs, not every such curve was filed as active; the % refers to the signal ratio). The method in brief:
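Antagonist mode: compound added to VDR-bla cells alongside agonist 1alpha,25-dihydroxyvitamin D3 (3 nM final), incubation 16 h at 37C. Read-out is LiveBLAzer FRET fluorescence, 2 h at room temperature.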

Assay [4] is described as follows: qHTS assay to identify small molecule agonists of the vitamin D receptor (VDR) signaling pathway - cell viability counter screen (AID 743224). Further: nearly all actives have a fitted effect of over 50% in size. Further: potency means the concentration at half of the fitted maximal effect. The method in brief:
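Luminescence from CellTiter-Glo, read after 30 min at room temperature, reports viability of VDR-bla cells treated with compounds for 16 h at 37C in the wells used for the beta-lactamase FRET read.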

Assay [5] is described as follows: qHTS assay to identify small molecule antagonists of the vitamin D receptor (VDR) signaling pathway - cell viability counter screen (AID 743225). Further: nearly all actives have a fitted effect of over 50% in size. Further: potency means the concentration at half of the fitted maximal effect. The method in brief:
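Cytotoxicity counter screen read by CellTiter-Glo luminescence (30 min, room temperature) in the same wells as the VDR-bla antagonist readout. HEK 293T VDR-UAS-bla cells had 16 h at 37C with compound and 3 nM (final) 1-alpha,25-dihydroxyvitamin D3, then 2 h with FRET substrate.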

Assay [6] is described as follows: qHTS assay to identify small molecule agonists of the endoplasmic reticulum stress response signaling pathway - cell viability counter screen (AID 1159517; calls by dose curve; further: nearly all actives have a fitted effect of over 50% in size; further: potency means the concentration at half of the fitted maximal effect). An outline of the steps: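 Luminescence readout: CellTiter-Glo, 30 min RT, same wells as the ESRE-bla reporter read. HeLa ESRE-bla, 1,500 cells/well, o/n 37 C; cpd 5 hr 37 C/5% CO2.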
Assay [7] concerns the target Nuclear receptor ROR-gamma (Homo sapiens) (UniProt P51449). The assay can be described thus: qHTS assay to identify small molecule antagonists of the retinoid-related orphan receptor gamma (ROR-gamma) signaling pathway (AID 1159521; further: nearly all actives have a fitted effect of over 50% in size; further: potency means the concentration at half of the fitted maximal effect). The method in brief: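 Antagonist read-out: drop in luminescence (ONE-Glo) from an RORE-LUC reporter in CHO cells with doxycycline-inducible ROR-gamma; 2 hr compound pretreatment, 1 uM doxycycline, 16 hr incubation at 37 C.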

Assay [8] in a line: qHTS assay to identify small molecule agonists of the AP-1 signaling pathway - cell viability counter screen (AID 1159525; calls by dose curve; further: nearly all actives have a fitted effect of over 55% in size; further: potency means the concentration at half of the fitted maximal effect). The method in brief:
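ME-180 AP-1-bla, 2500 cells/well, Opti-MEM + 0.5% dialyzed FBS; overnight 37 °C; cpd 15-pt titration, 5 h 37 °C; CellTiter-Glo 30 min RT; luminescence read; normalised to TOAB and DMSO controls.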

Assay [9] is described as follows: qHTS assay to identify small molecule agonists of the RXR signaling pathway - cell viability counter screen (AID 1159529). Further: nearly all actives have a fitted effect of over 50% in size. Further: potency means the concentration at half of the fitted maximal effect. The method in brief:
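CellTiter-Glo luminescence gave viability in the wells also read for beta-lactamase. Cells (RXR-alpha-UAS-bla HEK 293T, 2% charcoal-stripped FBS medium) had 5 hr plating, then 16 hr compound exposure at 37 C; tetraoctyl ammonium bromide served as positive control.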

The nature of assay [10]: qHTS assay to identify small molecule agonists of the peroxisome proliferator-activated receptor delta (PPARd) signaling pathway - cell viability counter screen (AID 743211). Further: nearly all actives have a fitted effect of over 55% in size. Further: potency means the concentration at half of the fitted maximal effect. An outline of the steps:
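Viability was measured as CellTiter-Glo luminescence (30 min, room temperature) in the same wells as the beta-lactamase readout. GeneBLAzer PPARd UAS-bla HEK293H cells received compound after 5 h plating and were incubated 17 h at 37 C.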

Assay [11] in a line: qHTS assay to identify small molecule antagonists of the peroxisome proliferator-activated receptor delta (PPARd) signaling pathway - cell viability counter screen (AID 743213). Further: nearly all actives have a fitted effect of over 50% in size. Further: potency means the concentration at half of the fitted maximal effect. The method in brief: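 HEK293H cells with the PPARd UAS-bla reporter, co-treated 17 h at 37 C with compounds and L165041 (300 nM final), were lysed with CellTiter-Glo. Luminescence indicated viable cell content.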

Assay [12] has as its target Peroxisome proliferator-activated receptor delta (Homo sapiens) (UniProt Q03181). The assay is described as follows: qHTS assay to identify small molecule antagonists of the peroxisome proliferator-activated receptor delta (PPARd) signaling pathway (AID 743215; active means well fitted inhibition curve with a large enough effect in the signal ratio in the repeat runs, not every such curve was filed as active; the % refers to the signal ratio;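 further: cells stimulated with agonist L165041 at 300 nM final during compound exposure; series mostly up to about 62 µM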). The method in brief:
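Read-out is beta-lactamase FRET fluorescence, measured 2 h after substrate addition at room temperature. Beforehand, UAS-bla HEK293H cells carrying the PPARd reporter were exposed to compounds with L165041 at 300 nM final for 17 h at 37 C.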

In assay [13] the target is Bile acid receptor (Homo sapiens) (UniProt Q96RI1). The assay can be described thus: qHTS assay to identify small molecule antagonists of the farnesoid-X-receptor (FXR) signaling pathway (AID 743217; active means well fitted inhibition curve with a large enough effect in the signal ratio in the repeat runs, not every such curve was filed as active; the % refers to the signal ratio). An outline of the steps: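 HEK 293T FXR-UAS-bla, 5000 cells/well; compound + CDCA 50 uM final; 16 h, 37 °C; B/G FRET substrate 2 h RT; fluorescence.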
Sequence of Bile acid receptor (Homo sapiens) (Q96RI1 whole entry, looked up): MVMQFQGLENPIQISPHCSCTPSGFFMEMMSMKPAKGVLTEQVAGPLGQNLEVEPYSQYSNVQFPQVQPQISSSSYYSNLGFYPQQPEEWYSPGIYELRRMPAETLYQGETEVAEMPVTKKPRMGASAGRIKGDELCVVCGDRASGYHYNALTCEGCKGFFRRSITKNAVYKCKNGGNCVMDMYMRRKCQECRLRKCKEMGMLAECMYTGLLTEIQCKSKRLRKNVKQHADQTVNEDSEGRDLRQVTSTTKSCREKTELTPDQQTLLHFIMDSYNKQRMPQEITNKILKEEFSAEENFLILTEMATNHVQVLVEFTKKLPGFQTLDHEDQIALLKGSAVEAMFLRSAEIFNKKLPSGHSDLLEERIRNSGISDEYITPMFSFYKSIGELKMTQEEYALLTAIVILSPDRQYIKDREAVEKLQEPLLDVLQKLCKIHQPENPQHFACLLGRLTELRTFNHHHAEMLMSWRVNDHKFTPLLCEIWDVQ
The nature of assay [14]: qHTS assay to identify small molecule agonists of the farnesoid-X-receptor (FXR) signaling pathway - cell viability counter screen (AID 743218). Further: nearly all actives have a fitted effect of over 45% in size. Further: potency means the concentration at half of the fitted maximal effect. The method in brief: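 HEK 293T FXR-bla cells; 5 h pre-incubation, 16 h compound exposure at 37 C; LiveBLAzer substrate 2 h RT, then CellTiter-Glo 30 min RT, luminescence.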
Assay [15] addresses Vitamin D3 receptor (Homo sapiens) (UniProt P11473). The assay is described as follows: qHTS assay to identify small molecule agonists of the vitamin D receptor (VDR) signaling pathway (AID 743222; calls by dose curve). An outline of the steps: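 VDR-bla cells, 2,000/well; 4 h preincubation 37C; cpd (DMSO) 16 h; LiveBLAzer B/G substrate 2 h RT; fluorescence intensity read.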
Assay [16] addresses Retinoic acid receptor RXR-alpha (Homo sapiens) (UniProt P19793). The assay can be described thus: qHTS assay to identify small molecule agonists of the RXR signaling pathway (AID 1159527; calls by dose curve; further: nearly all actives have a fitted effect of over 35% in size). The method in brief: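 Agonist-mode beta-lactamase reporter assay: HEK 293T RXR-alpha-UAS-bla cells treated 16 hr at 37 C with compounds, 9-cis retinoic acid as positive control. LiveBLAzer FRET substrate, 405 nm excitation, 460/530 nm emission.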

Assay [17] concerns the target Bile acid receptor (Homo sapiens) (UniProt Q96RI1). The assay is described as follows: qHTS assay to identify small molecule agonists of the farnesoid-X-receptor (FXR) signaling pathway (AID 743220; active means well fitted activation curve with a large enough effect in the signal ratio in the repeat runs, not every such curve was filed as active; the % refers to the signal ratio). An outline of the steps: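 Beta-lactamase reporter under UAS control in GeneBLAzer FXR HEK 293T cells (5000/well) measured with LiveBLAzer FRET substrate after 2 h at room temperature. Compound exposure lasted 16 h at 37C.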

Results filed as inconclusive are left out. Values without a mark were called inactive. Activity calls are given as the source filed them. Unless noted, the call rests on the fitted dose curve; in most records, active means well fitted curve in the direction sought with a large enough effect in the repeat runs; inconclusive means weak or mixed curves; inactive means no such curve, though single readings can be large; an effect the other way counts as inactive or inconclusive.

Sequence of Vitamin D3 receptor (Homo sapiens) (P11473 whole entry, looked up): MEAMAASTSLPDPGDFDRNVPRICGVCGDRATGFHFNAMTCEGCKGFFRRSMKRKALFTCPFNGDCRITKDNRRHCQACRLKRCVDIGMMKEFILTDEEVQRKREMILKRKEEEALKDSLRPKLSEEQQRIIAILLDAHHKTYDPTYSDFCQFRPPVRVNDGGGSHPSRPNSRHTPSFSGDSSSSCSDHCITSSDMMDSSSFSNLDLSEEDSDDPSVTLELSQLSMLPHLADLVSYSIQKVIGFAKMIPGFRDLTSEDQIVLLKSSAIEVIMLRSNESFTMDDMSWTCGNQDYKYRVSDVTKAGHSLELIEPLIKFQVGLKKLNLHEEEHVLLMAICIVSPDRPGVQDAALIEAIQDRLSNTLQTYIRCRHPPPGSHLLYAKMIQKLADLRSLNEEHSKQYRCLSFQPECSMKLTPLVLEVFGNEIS
Sequence of Retinoic acid receptor RXR-alpha (Homo sapiens) (P19793 whole entry, looked up): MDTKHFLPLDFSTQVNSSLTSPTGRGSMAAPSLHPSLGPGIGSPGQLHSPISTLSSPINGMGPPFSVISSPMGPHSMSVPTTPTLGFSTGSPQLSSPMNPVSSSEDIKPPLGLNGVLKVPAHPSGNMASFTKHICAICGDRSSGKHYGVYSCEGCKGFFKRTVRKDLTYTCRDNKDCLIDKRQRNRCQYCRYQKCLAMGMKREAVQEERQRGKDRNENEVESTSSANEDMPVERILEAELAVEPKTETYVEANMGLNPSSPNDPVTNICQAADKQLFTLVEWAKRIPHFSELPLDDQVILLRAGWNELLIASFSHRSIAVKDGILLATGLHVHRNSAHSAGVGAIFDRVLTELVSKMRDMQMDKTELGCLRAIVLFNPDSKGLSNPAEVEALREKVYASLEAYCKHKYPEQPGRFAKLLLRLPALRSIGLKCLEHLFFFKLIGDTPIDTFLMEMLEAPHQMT

Turning to `CO[C@H]1C=CO[C@@]2(C)Oc3c(C)c(O)c4c(O)c(cc(O)c4c3C2=O)NC(=O)/C(C)=C\C=C/[C@H](C)[C@H](O)[C@@H](C)[C@@H](O)[C@@H](C)[C@H](OC(C)=O)[C@@H]1C`, the call in assay [1] was inactive. Further, the Potency result in [2], in assay [3], in [4], in [5] and in assay [6] was “inactive” each time. Further, the Potency was 43.6 µM (active) in [7], 49.3 µM (active) in assay [8] and 12.4 µM (active) in [9].

As to `Nc1cc(Cl)c([N+](=O)[O-])cc1O`, the Potency result in assay [10], in [11], in [12], in assay [13], in assay [14] and in assay [2] was “inactive” each time. The Potency entry in assay [15], in assay [3], in assay [4], in assay [5], in assay [6] and in [7] was “inactive” in each case. The Potency entry in [8], in assay [16] and in assay [9] was “inactive” each time. In addition, the molecule was called inactive in [1].

Consider `CC(C)(C)c1cc(/C=C2\SC(=N)NC2=O)cc(C(C)(C)C)c1O`, for which the Potency in [10] was 21.9 µM (active); in assay [11], 54.9 µM (active); in assay [14], 43.6 µM (active); in assay [4], 49 µM (active); in [5] it was 43.6 µM (active); in assay [6], 54.9 µM (active). Moreover, the Potency entry in assay [8] is “inactive”.

For `CCCC(CC)CCCCCCCN` (stereo unspecified), the Potency entry in assay [10], in assay [11], in assay [12], in [14], in [15] and in assay [3] was “inactive” each time. The Potency result in [4], in [5] and in assay [8] was “inactive” throughout. In addition, the result in [1] was inactive. In assay [6], the Potency was 39.9 µM (active).

Consider `O=Nc1ccc(NO)cc1`, for which, in assay [1], the outcome was inactive. Further, the Potency entry in assay [11], in [14], in [2], in assay [5], in assay [6] and in assay [8] was “inactive” each time. Besides, the Potency result in [16] and in assay [9] was “inactive” in each case.

Regarding `Clc1ccc(C(Cn2ccnc2)OCc2ccsc2Cl)c(Cl)c1` (stereo unspecified), the values for the Potency in assay [10], in [14] and in assay [7] were 29.8 µM (active), 18.8 µM (active) and 23.7 µM (active), respectively. The Potency entry in assay [11], in [15] and in assay [6] was “inactive” each time.

As for `CCCOc1sc(C(=O)N2CCC(c3cc(CN)ccc3F)CC2)c(C)c1Br`, the Potency is 15.9 µM (active) in assay [10]; 17.9 µM (active) in assay [11]; 25.2 µM (active) in [14]; 50.4 µM (active) in assay [2]; 35.7 µM (active) in assay [4]; 44.9 µM (active) in [6]. Moreover, the Potency in assay [7] is 28.1 µM (active); in assay [8], 44.9 µM (active); in [9], 17.9 µM (active).

With `O=C(O)CCn1c2c(c3ccccc31)C[C@H](NS(=O)(=O)c1ccc(F)cc1)CC2`, the Potency entry in assay [10], in assay [11], in [14], in [2], in [5] and in [6] was “inactive” in each case. The Potency result in assay [8] and in assay [9] was “inactive” each time.

Regarding `COc1ccc2sc(C(=O)Nc3nnn[nH]3)c(OC(C)C)c2c1`, the Potency entry in assay [11], in [14], in [17], in assay [2], in assay [4] and in assay [5] was “inactive” in each case. For the same molecule, the Potency result in [8] is “inactive”. In addition, the Potency in assay [6] was 19.4 µM (active); in [7], 12.1 µM (active).

For `CCN(CC)c1ccc(N)cc1`, in assay [13], the Potency result was “inactive”. Besides, the Potency in assay [4] is 20 µM (active).

The values above are taken from PubChem BioAssay (Tox21).
